Source: PubChem BioAssay (NCATS)
Results filed as inconclusive are left out. Calls of active or inactive are those of the source. Calls come from the whole dose curve; as a rule, active = well fitted cell-killing curve with a large enough effect; inconclusive = small, poorly fitted or top-dose-only effect, or effect the other way; inactive = flat fitted curve, though single readings scatter. *1 amine or outer side, *2 acyl side, *3 side chain or, on linkers, in order; H or OH if unused. Where a SMILES comes first, the peptide text is derived from it. [ ]: non-standard residue; d: D form. The star is where a group is joined. ξ: configuration not given here. X9 = CCC(C)(N*)C(=O)C1CC[C@@H](C(=O)N[C@@H](Cc2ccccc2)C(=O)NCC(=O)O)N1; X8 = O=C([C@@H]1CC(O)CN1[*:1])[*:2]; aIle = CC[C@@H](C)[C@H](N)C(=O)O; Thr(3ξ) = CC(O)[C@H](N)C(=O)O; ξIva = CCC(C)(N)C(=O)O; Aib = CC(C)(N)C(=O)O

Key:
Experiment in all cases: Primary qHTS to identify gynecologic anti-cancer compounds using libraries of approved drugs and bioactive compounds (AID 1345084); note: nearly all actives have a fitted effect of over 55% in size
Conditions in all cases: Gynecologic cancer cell panel viability, ATPlite luminescence, 48 h; series mostly up to 57.5 µM
SKOV3 = system: SKOV3
Summary of the method: (§1)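 Five-point cytotoxicity, 48 h drug exposure at 37 C, 5% CO2, on cells seeded 16 h beforehand. ATP content read by ATPlite luminescence.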

Tov-21-G = system: Tov-21-G
Summary of the method: as §1

Tov112D = system: Tov112D
Summary of the method: as §1
% is set by controls: 0 for no effect and ±100 for the full control effect.

C=C1C(O)CC2C(C(=O)O)=COC(O[C@@H]3O[C@H](COC(=O)c4ccc(O)cc4)[C@@H](O)[C@H](O)[C@H]3O)C12 (some centres not stated)
inactive: Potency (SKOV3) | Potency (Tov-21-G) | Potency (Tov112D)

COc1ccc(CC(NC(C)=O)C(=O)O)cc1 (configuration not stated)
inactive: Potency (SKOV3) | Potency (Tov-21-G) | Potency (Tov112D)

C=C1CC23CC(=O)C4C(CO)(CO)CCCC4(C)C2CCC1C3 (configuration not stated)
inactive: Potency (SKOV3) | Potency (Tov-21-G) | Potency (Tov112D)

COc1cccc(OC)c1-c1nc(C(=O)N[C@@H](CC(C)C)C(=O)O)cn1-c1ccnc2cc(Cl)ccc12
inactive: Potency (SKOV3) | Potency (Tov-21-G) | Potency (Tov112D)

c1cc(-c2cc(C3CCNCC3)[nH]n2)ccn1
inactive: Potency (SKOV3) | Potency (Tov-21-G) | Potency (Tov112D)

CC(C)C(NC(=O)c1ccc(O)cc1)C(=O)N1CCCC1C(=O)Nc1c(O)cccc1C(=O)O (configuration not stated)
inactive: Potency (SKOV3) | Potency (Tov-21-G) | Potency (Tov112D)

CC1OC(OC2C(OC3C(O[C@H]4CC[C@@]5(C)C(CC[C@]6(C)C5CC=C5C7CC(C)(C)CC(O)[C@]7(C)CC[C@]56C)C4(C)C)OC(C(=O)O)C(O)C3O)OCC(O)C2O)C(O)C(O)C1O (some centres not stated)
inactive: activity change, negative = cytotoxicity (SKOV3) 7.87% [at 11.6 µM] | activity change, negative = cytotoxicity (Tov-21-G) 6.64% [at 11.6 µM] | activity change, negative = cytotoxicity (Tov112D) 1.05% [at 11.6 µM]

CCCN1CCC[C@@H](c2cccc(S(C)(=O)=O)c2)C1
inactive: Potency (SKOV3) | Potency (Tov-21-G) | Potency (Tov112D)

CC[C@@H](C)[C@H](NC(=O)C(C)(C)NC(=O)[C@H](CCC(N)=O)NC(=O)C(C)(CC)NC(=O)[C@H](Cc1c[nH]c2ccccc12)NC(C)=O)C(=O)N[C@H](C(=O)NC(C)(C)C(=O)N[C@@H](CC(C)C)C(=O)NC(C)(C)C(=O)N1CCC[C@H]1C(=O)N[C@@H](CCC(N)=O)C(=O)NC(C)(C)C(=O)N1CC(O)C[C@H]1C(=O)NC(C)(CC)C(=O)C1CC[C@@H](C(=O)N[C@@H](Cc2ccccc2)C(=O)NCC(=O)O)N1)C(C)O (some centres not stated) (Ac-W[ξIva]Q[Aib][aIle][Thr(3ξ)][Aib]L[Aib]PQ[Aib][X8]-X9)
inactive: activity change, negative = cytotoxicity (SKOV3) -9.13% [at 6.55 µM] | activity change, negative = cytotoxicity (Tov-21-G) -16.8% [at 6.55 µM] | activity change, negative = cytotoxicity (Tov112D) -24.7% [at 6.55 µM]
